Here are results for 105 compounds from PubChem BioAssay AID652142 (Molecular Libraries Program, Specialized Chemistry Center, …, 2013).

Molecules are shown by their SMILES. In all, about 2,400 compounds went through this assay and fewer than 10 were called active. The rule behind the calls is not given here. Only a sample is shown.

In this assay the target is Rac GTPase-activating protein 1 (Homo sapiens) (UniProt Q9H0H5). Description: MgcRacGAP inhibitors via phosphate release, confirmation, orthogonal assay, biochemical, inorganic phosphate detection, Rac1 (AID 652142). As to conditions: MgcRacGAP/Rac1F28L GTP hydrolysis, Biomol green phosphate; stronger effect = higher value; concentration not given here.
Chain of Rac GTPase-activating protein 1 (Homo sapiens) (Q9H0H5 whole entry, looked up): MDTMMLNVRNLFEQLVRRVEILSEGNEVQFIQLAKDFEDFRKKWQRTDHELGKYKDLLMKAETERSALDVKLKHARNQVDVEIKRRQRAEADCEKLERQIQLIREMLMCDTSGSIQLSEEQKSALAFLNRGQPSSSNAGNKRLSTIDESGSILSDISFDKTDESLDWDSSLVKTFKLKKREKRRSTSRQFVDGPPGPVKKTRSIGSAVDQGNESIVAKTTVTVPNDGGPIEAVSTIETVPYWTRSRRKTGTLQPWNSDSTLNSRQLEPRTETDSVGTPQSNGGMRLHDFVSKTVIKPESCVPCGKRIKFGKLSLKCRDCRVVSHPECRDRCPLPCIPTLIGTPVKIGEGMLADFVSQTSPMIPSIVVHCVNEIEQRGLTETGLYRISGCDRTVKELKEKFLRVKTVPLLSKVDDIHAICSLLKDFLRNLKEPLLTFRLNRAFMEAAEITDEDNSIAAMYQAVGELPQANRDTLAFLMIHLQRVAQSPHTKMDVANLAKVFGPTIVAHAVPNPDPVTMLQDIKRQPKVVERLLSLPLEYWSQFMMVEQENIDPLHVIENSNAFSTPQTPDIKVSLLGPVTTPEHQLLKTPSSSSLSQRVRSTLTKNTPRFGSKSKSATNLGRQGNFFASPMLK
For the compound `CN(C)CCCN1c2ccc(O)cc2Sc2ccc(Cl)cc21`, the inhibition was 30.1% (inactive). Take `COc1cc(/C=N/NC(=O)c2cccc(NC(=O)c3ccccc3C)c2)ccc1O`: the inhibition was 19.3% (inactive). With `C/C(=N\NC(=O)c1ccc(O)cc1)c1ccc2c(c1)Nc1ccccc1S2`, the inhibition is 28.2% (inactive). As for `CCOc1cc(CNc2ccc(N3CCCCC3)cc2)cc(Br)c1OCC(=O)NC(C)(C)C`, the figure is 35.1% (inactive); as for `Cc1cc(NS(=O)(=O)c2ccc(Nc3nc(-c4ccc(O)cc4)cs3)cc2)no1`, 23.8% (inactive); as for `COC(=O)c1ccc(NC(=S)Nc2ccc(O)cc2)cc1`, 34.6% (inactive). As for `C[C@H]1CCC/C=C/[C@@H]2C[C@H](O)C[C@H]2[C@H](O)[C@H](S(=O)c2ccc(O)cc2)CC(=O)O1` (stereo not given in full), the figure is 47.3% (inactive); as for `Cc1[nH]nc(-c2ccc(O)c(C)c2O)c1-c1cnn(-c2ccccc2)c1`, 36.4% (inactive).

Turning to `Cn1c(=O)c2c([nH]c(=S)n2CCCc2ccccc2)n(C)c1=O`, the inhibition was 26.4% (inactive). As for `Oc1ccc(N=Nc2ccccc2)cc1`, the figure is 8.73% (inactive); as for `O=C1C=C(Nc2ccc(O)cc2)C(=O)c2ccccc21`, 25.1% (inactive); as for `COc1cc(/C=N/Nc2nn3cnnc3c3ccccc23)ccc1O`, 26.4% (inactive). Next, `C/C(CC(=O)Nc1ccc(N(C)C)cc1)=N\NC(=O)c1ccc([N+](=O)[O-])cc1Cl`: 26.5% (inactive); `COc1cc(/C=N/n2c(C3CCCCC3)n[nH]c2=S)ccc1O`: 27.2% (inactive); `Cc1ccc(NC(=O)CN2CCN(C)CC2)cc1Br`: 26.9% (inactive). On to `CCCCn1c(SCC(=O)c2ccc(O)c(O)c2)nc2ccsc2c1=O`, for which the inhibition is 27.5% (inactive). As for `CCOC(=O)c1[nH]c2ccc(F)cc2c1NC(=O)c1ccccc1C(=O)O`, the figure is 22.6% (inactive).

Take `Cc1ccc(/C=N/Nc2ccc(Cl)c(C(=O)O)c2)s1`: the inhibition is 6.67% (inactive). Next, `O=C(c1cccnc1)N1CCN(Cc2cccc(Br)c2)CC1`: 26.8% (inactive).

As for `COc1ccc(N=C2NC(=O)/C(=C/c3ccc(O)c(OC)c3)S2)cc1`, the inhibition was 19.7% (inactive). Turning to `Oc1ccc(-c2csc(-c3cccnc3)n2)c(O)c1`, the inhibition is 14.8% (inactive). Next, `Cc1nc(N)sc1-c1ccccc1`: 20.1% (inactive).

With `COc1ccc(NC(=O)c2cc3ccc(O)cc3o/c2=N\O)cc1`, the inhibition is 17.5% (inactive). As for `COc1cc(/C=N/NC(=S)Nc2cccc(S(=O)(=O)N(C)C)c2)ccc1O`, the figure is 20.1% (inactive); as for `O=C(Nc1n[nH]c(=S)s1)c1ccco1`, 29.1% (inactive); as for `CCc1nc(Nc2ccc(O)cc2)c2oc3ccccc3c2n1`, 27.8% (inactive).

Regarding `CCCCCC(=O)Nc1cc(S(=O)(=O)O)cc2cc(S(=O)(=O)O)cc(O)c12`, the inhibition is 64.8% (inactive). As for `CCOc1ccc(/C=N/NC(=O)NC23CC4CC(CC(C4)C2)C3)cc1O`, the figure is 17.5% (inactive); as for `CCn1c(C)nc2cc(C(=O)N/N=C/c3ccc(O)cc3)ccc21`, 22.6% (inactive); as for `COc1ccc(Oc2c(-c3ccc(O)cc3O)n[nH]c2C)cc1`, 9.67% (inactive).

Take `C=C(CN(C)C)C(=O)c1cc(OC)c(OC)cc1OC`: the inhibition is 6.42% (inactive). Next, `CCn1c(=O)c(C(=O)CN(C)Cc2cccc(OC)c2OC)c(N)n(Cc2ccccc2)c1=O`: 35.9% (inactive); `CCOc1ccc2c(ccc(/C=C/c3cc(C)c4cccnc4c3O)[n+]2C)c1`: 66.1% (inactive). As for `CN(C)c1ccc(NC(=O)c2sc(SCC(=O)Nc3nccs3)nc2N)cc1`, the figure is 29.2% (inactive). As for `Cc1ccc(NCCN(C)C)c2c(=O)c3cc(O)ccc3sc12`, the figure is 31.1% (inactive); as for `C(=N\Nc1nc2ccccc2[nH]1)/c1c[nH]c2ccccc12`, 4.59% (inactive). With `COc1cc2c(cc1NC(=S)Nc1cccc3ccccc13)oc1ccccc12`, the inhibition is 21.3% (inactive). Next, `NS(=O)(=O)c1ccc(Nc2nc(-c3ccc(O)cc3O)cs2)cc1`: 24.5% (inactive); `Cc1cc(=O)[nH]c2c(N=Nc3ccc(O)cc3)c(N)nn12`: 34.3% (inactive). For `CSCCOC(=O)C1=C(C)Nc2ccc(C)cc2S1`, the inhibition is 29.3% (inactive).

In the case of `OCC1CCCN(C(=S)Nc2ccc(Nc3ccccc3)cc2)C1` (stereo not given), the inhibition was 34.4% (inactive).

Turning to `COc1cc2c(cc1NC(=S)Nc1cccc(C(F)(F)F)c1)oc1ccccc12`, the inhibition was 8.84% (inactive).

Take `COc1cc(/C=N/n2c(-c3cc(C)[nH]n3)n[nH]c2=S)cc(OC)c1OC`: the inhibition is 1.28% (inactive).

As to `CCN(CC)c1ccc(C(=C2C=CC(=[N+](CC)CC)C=C2)c2ccc(N(CC)CC)cc2)cc1`, the inhibition was 90% (inactive).

As to `COc1cc(C=NNC(=O)c2ccccc2-n2cccc2)ccc1O`, the inhibition was 22% (inactive). Next, `COc1cc2c(cc1OC)C1(CCCC1)C(N)=C2C#N`: 18.7% (inactive); `CC1CC(=O)N(c2ccc(NCCc3ccc(O)cc3)c([N+](=O)[O-])c2)C1=O` (stereo not given): 29.1% (inactive); `CCN1C(=O)/C(=C2/C=Cc3cc(C)ccc3N2CC)N(C)C1=S`: 23% (inactive). As for `O=C(O)c1c2c(nc3ccccc13)/C(=C/c1ccc(O)cc1)CCC2`, the figure is 19.3% (inactive).

Consider `CN(C)c1ccc(NC2=C(Cl)C(=O)c3ccccc3C2=O)cc1`, for which the inhibition was 22% (inactive). As for `Cc1ccc(/C(N)=N/OC(=O)N2c3ccccc3Sc3ccccc32)cc1`, the figure is 23.7% (inactive); as for `Oc1ccc(Nc2ncnc3ccccc23)cc1`, 20.3% (inactive). As for `CN1/C(=C\C=N\NC(=O)c2ccc(O)cc2)C(C)(C)c2ccccc21`, the figure is 22.5% (inactive).

For the compound `O=C(Cn1c(C(=O)NCC2CCCO2)cc2sccc21)c1ccccc1` (stereo not given), the inhibition was 18.4% (inactive). As for `Cc1ccc(NC(=O)CCNCc2ccco2)cc1S(=O)(=O)N(C)C`, the figure is 33.8% (inactive); as for `CC(NCc1ccc(S(N)(=O)=O)cc1)C(=O)N1c2ccccc2CC1C` (stereo not given), 13.9% (inactive); as for `O=C(C1=C(O)C(=O)N(c2nc3ccc(Cl)cc3s2)C1c1ccco1)c1ccco1` (stereo not given), 28.7% (inactive). Next, `C/C(=N\NC(=O)c1ccccc1F)c1ccc2c(c1)Nc1ccccc1S2`: 20.8% (inactive). As for `COc1cc(/C=C2\C(=O)N(C)C(=S)N2C)ccc1O`, the inhibition is 9.53% (inactive). As for `COc1ccc(NC(=O)c2ccc(NC(=O)CN3CCN(c4ccc(O)cc4)CC3)cc2)cc1`, the figure is 18.8% (inactive).

On to `CN(C)CCNc1ccc(CO)c2oc3ccc(O)cc3c(=O)c12`, for which the inhibition was 14.8% (inactive). Next, `CN(C)c1ccc(/C=C/c2ccc3ccccc3[n+]2C)cc1`: 41% (inactive). Consider `Oc1ccc(/C=C/c2ccc3ccccc3n2)cc1`, for which the inhibition is 35.5% (inactive). In the case of `O=C1/C(=C\c2ccc(O)cc2)SC(=S)N1/N=C/c1ccc(O)cc1`, the inhibition was 13.5% (inactive). As for `COc1ccccc1C(=O)N1CCN(Cc2cccnc2)CC1`, the figure is 19.7% (inactive). Next, `CN(C)c1ccc(/C=C2/C[N+](C)(C)C/C(=C/c3ccc(N(C)C)cc3)C2=O)cc1`: 25.4% (inactive); `Cc1cc(O)ccc1NC(=O)c1ccccc1`: 36% (inactive). Next, `Cc1cc(C)c2nc(C)cc(N/N=C/c3ccc(O)cc3)c2c1`: 41.9% (inactive); `COc1cc(/C=C2\SC(=S)N(Nc3ccccc3)C2=O)ccc1O`: 19.2% (inactive); `O=C(Oc1ccc(N(C(=O)c2ccncc2)S(=O)(=O)c2cccs2)cc1)c1ccncc1`: 26.2% (inactive). Turning to `CCOc1cc(/C=C2\C(=O)N(CCc3ccc(OC)c(OC)c3)C(C)=C2C(=O)OC)ccc1O`, the inhibition is 20.6% (inactive). Next, `O=C(CN1CCN(c2ccc(O)cc2)CC1)NCC(=O)Nc1ccc(F)c(F)c1F`: 24.8% (inactive); `O=C(COc1ccccc1C(=O)N/N=C\c1ccc(O)c(O)c1)N/N=C/c1ccc(O)c(O)c1`: 8.94% (inactive). Next, `COc1ccc(NC2CCCN(C(=O)c3ccc4[nH]c(C)c(C)c4c3)C2)cc1` (stereo not given): 17.9% (inactive); `COc1cc(/C=N/NC(=O)CCn2c3ccccc3c3ccccc32)ccc1O`: 21% (inactive); `COCCCNC1=C(C#N)C(=O)NC(c2cccs2)S1` (stereo not given): 40.4% (inactive). Next, `CN(C)CCNc1ccc(CO)c2sc3ccc(O)cc3c(=O)c12`: 12.6% (inactive); `NC(CSS(=O)(=O)O)=NCCC12CC3CC(CC(O)(C3)C1)C2`: 34.4% (inactive); `C=CCn1c(SCC(=O)Nc2ccc(N(C)C)cc2)nnc1-c1cccc(C)c1`: 15.5% (inactive). In the case of `CCOc1cc(-c2nc3ccccc3s2)ccc1O`, the inhibition is 30.1% (inactive).

Take `Oc1ccc(/C=N/Nc2nn3cnnc3c3ccccc23)cc1`: the inhibition is 25.8% (inactive). As for `Oc1ccc(/C=N/n2c(-c3ccco3)csc2=Nc2cccnc2)c(O)c1`, the figure is 23.8% (inactive); as for `Cc1ccc(S(=O)(=O)c2cc(Nc3ccccc3)ccc2O)cc1`, 11.6% (inactive). As for `Cc1cc(C)n(CC(O)CN2c3ccccc3Sc3ccccc32)n1` (stereo not given), the figure is 32.2% (inactive). Next, `CC(C)C1=Nc2cccc3cccc(c23)N1`: 22.3% (inactive).

`COc1nc(Nc2ccc(O)cc2)nc(OC(C(F)(F)F)C(F)(F)F)n1`: the inhibition was 18.1% (inactive). Next, `Clc1cccc(N/N=C/c2ccc(N3CCOCC3)s2)c1`: 29.3% (inactive); `CCOC(=O)C1CCN(Cc2cn[nH]c2-c2ccccc2)CC1`: 27.9% (inactive); `CCOc1cc(/C=N/NC(=O)Nc2ccccc2)ccc1O`: 23.6% (inactive).

Regarding `CCOc1cc(/C=C(\C#N)c2[nH]nc(N)c2C#N)ccc1O`, the inhibition is 29.6% (inactive). Next, `Cc1cc(-c2ccccc2)nc(N/N=C/c2ccc(O)cc2)n1`: 18.1% (inactive); `CCOC(=O)C1=C(C)Nc2ccccc2S1`: 35.2% (inactive); `C=CCOc1ccccc1CN1CCCN(C)CC1`: 22.3% (inactive).

As for `CCOc1cc(/C=C(\C#N)C(=O)NCC2CCCO2)ccc1O` (stereo not given), the inhibition is 23.9% (inactive). Next, `CN1C(=O)NC(c2ccc(O)cc2)C2=C1CN(c1ccc(O)cc1)C2=O` (stereo not given): 24.1% (inactive); `Cc1ccnc(Nc2nc(-c3ccc(O)c(O)c3)cs2)c1`: 23.8% (inactive). As for `CCOC(=O)c1nc(Nc2ccc(Nc3ccccc3)cc2)c2ccccc2n1`, the figure is 32% (inactive); as for `Oc1ccc(NC(=S)N=Nc2c(O)[nH]c3ccc(Br)cc23)cc1`, 26.7% (inactive); as for `CCOC(=O)c1[nH]c2ccccc2c1NC(=S)Nc1cccc(C)c1C`, 18.1% (inactive). For `CCN(CC)c1ccc(C(=C2C=CC(=[N+](CC)CC)C=C2)c2ccccc2)cc1`, the inhibition was 28% (inactive). On to `CC(C)N=c1scc(-c2ccco2)n1/N=C/c1ccc(O)c(O)c1`, for which the inhibition is 27.8% (inactive). As for `O=C1CSC(=S)N1Nc1ccccc1`, the figure is 17.3% (inactive); as for `CCc1cc(-c2n[nH]c(CCC(=O)O)c2-c2nc3ccccc3n2C)c(O)cc1O`, 30.8% (inactive); as for `Nc1nc(=S)c2[nH]c(=S)[nH]c2[nH]1`, 35.5% (inactive). In the case of `CC(C(=O)NCC(=O)Nc1ccc(F)c(F)c1F)N1CCN(c2ccc(O)cc2)CC1` (stereo not given), the inhibition was 20.8% (inactive).
